Screening results: PubChem BioAssay, National Center for Advancing Translational Sciences (NCATS)
A selection: hits, their analogues and other compounds. The true share with any hit is near 17%.
DT40 TDP1 CPT: growth inhibition of DT40 Tdp1-/-;hTDP1 cells with camptothecin (screen for TDP1 inhibitors); AID 686979; chicken DT40 Tdp1-/-;hTDP1 cells + 20 nM CPT, ATP luminescence, 48 h; Potency, µM (top dose mostly 46.2 µM), most hits filed as inhibitors; 420,000 tested, 12% active; further: nearly all actives have a fitted effect of over 55% in size
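Chicken DT40 Tdp1-/- cells complemented with human TDP1, 400 cells/well, exposed to compounds plus 20 nM camptothecin for at least 48 h at 37 C; viability read as ATP content by CellTiter-Glo luminescence.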
TDP1 block: blocks human tyrosyl-DNA phosphodiesterase 1; 350,000 tested, 0.28% active; Potency, µM (titrated, usually from 130 µM), most hits filed as inhibitors; Q9NUW8; recombinant TDP1, AlphaScreen DNA substrate cleavage; further: nearly all actives have a fitted effect of over 40% in size
Target sequence (Q9NUW8 whole entry, looked up): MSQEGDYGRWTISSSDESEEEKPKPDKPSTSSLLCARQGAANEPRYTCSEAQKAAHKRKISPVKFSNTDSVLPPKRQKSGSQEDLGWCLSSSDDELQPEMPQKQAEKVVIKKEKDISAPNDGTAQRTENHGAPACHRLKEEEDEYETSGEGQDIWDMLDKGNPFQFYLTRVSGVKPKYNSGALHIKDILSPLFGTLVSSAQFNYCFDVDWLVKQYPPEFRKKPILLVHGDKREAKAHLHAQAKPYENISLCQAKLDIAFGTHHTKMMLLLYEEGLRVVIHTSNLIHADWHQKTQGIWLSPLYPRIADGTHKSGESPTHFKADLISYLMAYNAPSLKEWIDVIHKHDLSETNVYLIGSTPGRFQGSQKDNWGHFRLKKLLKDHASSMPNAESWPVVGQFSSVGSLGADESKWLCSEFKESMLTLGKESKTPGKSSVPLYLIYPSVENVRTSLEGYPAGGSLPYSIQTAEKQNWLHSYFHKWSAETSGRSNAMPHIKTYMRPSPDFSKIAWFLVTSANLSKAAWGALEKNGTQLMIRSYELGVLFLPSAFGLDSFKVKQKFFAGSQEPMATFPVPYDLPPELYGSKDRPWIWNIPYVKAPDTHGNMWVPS
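Recombinant human Tdp1 (E. coli-expressed, 1 nM final) preincubated with compounds 15 min at room temperature, then 5'-biotin/3'-phosphotyrosine-FITC DNA substrate (15 nM final) added for 5 min. AlphaScreen beads (10 ug/ml final) added 10 min; cleavage lowers signal.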
TDP1 cell noCPT: qHTS for Inhibitors of human tyrosyl-DNA phosphodiesterase 1 (TDP1): qHTS in cells in absence of CPT; DT40 Tdp1-/- hTDP1 cells, no CPT, ATP luminescence, 48 h; Potency, µM (top dose mostly 46.2 µM), usual class: inhibitors; 420,000 tested, 15% active; AID 686978, 2013; further: nearly all actives have a fitted effect of over 55% in size
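DT40 Tdp1-/-;hTDP1 cells, no CPT (DMSO vehicle only), 400 cells/well; compounds pin-transferred; ≥48 hr, 37 °C; CellTiter-Glo 30 min RT dark, luminescence read.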
ClpP mod: qHTS Assay for Activators of ClpP; ATP-dependent Clp protease proteolytic subunit (Bacillus subtilis (strain 168)), P80244; purified B. subtilis ClpP, FRET peptide cleavage, 20 min; Potency, µM (top dose mostly 57.5 µM); 340,000 tested, 1.9% active; AID 651965, 2013; active means well fitted falling curve with a large enough effect; inconclusive means small, poorly fitted or top-dose-only effect; inactive means no such curve, though single readings can be large or run the other way; further: the source files actives as falling curves though it sought activators and does not explain the sign; nearly all actives have a fitted effect of over 65% in size
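Purified B. subtilis ClpP, 10 microg/mL final in Tris/HCl pH8 with KCl, BSA, glycerol and Tween-20, cleaved an Abz/nitrotyrosine-quenched decapeptide. Fluorescence (ex 320, em 430) was read at 0 and 20 min at room temperature. Delta was normalized to 5.8 microM ADEP and DMSO/no-enzyme controls.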
Of the large screens only hits and unclear results are named; the others gave an inactive call; ! = not confirmed by another sample. Unless noted, the call rests on the fitted dose curve; in most records, active means well fitted curve in the direction sought with a large enough effect; inconclusive means small, poorly fitted or top-dose-only effect, or another doubt; inactive means no such curve, though single readings can be large; an effect the other way counts as inactive or inconclusive.

CCOc1cc(C(=O)OCc2cc(=O)n3nc(C4CC4)sc3n2)cc(OCC)c1OCC	DT40 TDP1 CPT inconclusive, TDP1 cell noCPT 21µM
Nn1c(COc2ccccc2F)nnc1SCC(=O)NC1CCS(=O)(=O)C1 (stereo not given)	none (no result: TDP1 block)
Cc1ccc2nc(CSc3nnc(-c4ccco4)o3)cc(=O)n2c1	DT40 TDP1 CPT inconclusive, TDP1 block 18µM
COc1ccc2c(c1)-c1nc(-n3ncc(C(=O)N(C)CC4CCCN(C)C4)c3C3CC3)ncc1CC2 (stereo not given)	none (no result: TDP1 block, ClpP mod)
CCc1nc2ccc(C(=O)NCc3cc(OC)ccc3OC)cc2nc1CC	DT40 TDP1 CPT 16µM, TDP1 cell noCPT inconclusive
O=C(Nc1ccc2nn(-c3ccccc3)nc2c1)c1cccnc1	DT40 TDP1 CPT inconclusive, TDP1 cell noCPT 16µM
O=C(Nc1nc2ccccc2n1CCOc1ccc(Cl)cc1)c1ccco1	DT40 TDP1 CPT 26µM, TDP1 cell noCPT 18µM
CCC1C(=O)NCCN1Cc1ccc2c(c1)CN(Cc1ccc(F)c(OC)c1)CCO2 (stereo not given)	none (no result: TDP1 block, ClpP mod)
O=C(CCSc1nnc2ccccn12)Nc1ccc(F)cc1	ClpP mod 28µM
N#Cc1ccc(C23CC4(C2)[C@H](CN(Cc2cccnc2)[C@@H]4c2ccccc2)C3c2ccccc2)cc1 (stereo not given in full)	DT40 TDP1 CPT 9.2µM, TDP1 cell noCPT 7.3µM
CNC[C@H](CC1CCCCC1)NC[C@H](CO)NCCc1cccc(C(F)(F)F)c1	DT40 TDP1 CPT 7.31µM, TDP1 cell noCPT 5.8µM (no result: TDP1 block)
CC(=O)C(=Cc1ccc(-c2ccccc2)cc1)C(=O)c1ccccc1	DT40 TDP1 CPT 18.4µM, TDP1 cell noCPT inconclusive (no result: TDP1 block)
CCSC1=NC2(CCN(C(=O)NC3CCCCC3)CC2)N=C1c1ccc(OC)cc1	DT40 TDP1 CPT inconclusive, TDP1 cell noCPT inconclusive
CC1(C(=O)NCc2ccc(C(F)(F)F)cc2)CCN1Cc1ccccc1OC(F)F (stereo not given)	DT40 TDP1 CPT inconclusive, TDP1 cell noCPT 23.1µM (no result: TDP1 block)
COc1ccccc1CNc1ncnc2c1c(-c1ccccc1)cn2-c1ccc(Br)cc1	DT40 TDP1 CPT inconclusive, TDP1 cell noCPT inconclusive
COc1ccccc1C(CC(=O)Nc1nccs1)c1ccco1 (stereo not given)	DT40 TDP1 CPT inconclusive, TDP1 cell noCPT 15µM
CCOC(=O)C1=C(O)C(=O)N(C2CCCCC2)C1	none
COc1ccc(C2Nc3ccccc3C(=O)N2C2CCCC2)cc1COc1ccc(NC(C)=O)cc1 (stereo not given)	none (no result: DT40 TDP1 CPT, TDP1 cell noCPT, ClpP mod)
Cc1cc(Cl)c2oc(C(=O)N3CCN(C(=O)c4ccco4)CC3)c(C)c2c1	DT40 TDP1 CPT 16µM, TDP1 cell noCPT inconclusive
Cc1ccc(CNc2ncnc3c2c(-c2ccccc2)cn3-c2ccccc2)cc1	DT40 TDP1 CPT inconclusive, ClpP mod 28.2µM
Cc1cccc(C(=O)OCC(=O)NC2CC2)c1O	none (no result: ClpP mod)
Cc1ccc2c(c1)C1CN(C)CCC1N2S(=O)(=O)c1ccc(C(C)C)cc1 (stereo not given)	DT40 TDP1 CPT inconclusive, TDP1 cell noCPT inconclusive
O=C(Cc1ccc(Cl)cc1)SCc1ccccc1	TDP1 block 31.6µM
COc1ccc(CCNc2ncnc3sc(C(=O)N(C)C)c(C)c23)cc1OC	none (no result: TDP1 block, ClpP mod)
CCOC1=C2[C@@H](CN(S(=O)(=O)c3ccc(C)cc3)[C@H]2c2ccc(Cl)cc2)[C@H]2C(=O)N(c3ccccc3)C(=O)[C@H]2C1	TDP1 cell noCPT inconclusive (no result: TDP1 block)
Cc1ccc(S(=O)(=O)c2ccc([N+](=O)[O-])cn2)cc1	DT40 TDP1 CPT 0.46µM, TDP1 cell noCPT 0.52µM (no result: TDP1 block, ClpP mod)
O=C1NC(=S)SC1=Cc1ccc2c(c1)OCO2	none (no result: TDP1 block, ClpP mod)
O=C(Cc1nnc(NC(=O)Nc2ccccc2)s1)Nc1ccccc1	none
Cn1cnc(S(=O)(=O)NC2CCN(Cc3c(F)cccc3Cl)CC2)c1	none
CC(C)(CNc1ccc(C(F)(F)F)cc1[N+](=O)[O-])N1CCOCC1	none
COc1cc(C2c3cc4c(cc3OC(N3CCOCC3)C2C)OCO4)cc(OC)c1OC(C)=O (stereo not given)	DT40 TDP1 CPT inconclusive, TDP1 cell noCPT 26µM (no result: TDP1 block)
Cc1cc(C)cc(NC(=O)N2CCC(CN3CCc4ccccc4C3)CC2)c1	DT40 TDP1 CPT inconclusive, TDP1 cell noCPT 13µM
COc1cc(NC(=O)c2cc3nc(-c4ccccc4)cc(-c4ccccc4)n3n2)c(OC)cc1Cl	none
CC(=O)N1CCc2cc(S(=O)(=O)CCC(=O)N(C)c3cc(C)ccc3C)ccc21	none
CC(=O)N1CCc2c(sc3c2c(=O)n(Cc2ccccc2)c(=O)n3Cc2ccccc2F)C1	DT40 TDP1 CPT 21µM, TDP1 cell noCPT 21µM
COc1ccc(NC(C)C(=O)N/N=C/c2ccc([N+](=O)[O-])s2)cc1 (stereo not given)	DT40 TDP1 CPT 16µM, TDP1 cell noCPT 23µM (no result: ClpP mod)
CCOC(=O)[C@]12CCC=C1N(CCC1=CCCCC1)C(=O)[C@H](CC(=O)NCCC(C)C)C2	DT40 TDP1 CPT inconclusive, TDP1 cell noCPT 16.4µM (no result: TDP1 block)
